According to PubChem BioAssay (EPA / NIEHS):
Records with an inconclusive call do not appear. Some compounds were tested as several samples or in several runs, with calls that do not always agree. Active and inactive are the calls of the source. The calls were made as follows: active = hit-call score of the fitted dose curve at least 0.9, where 1 is the maximum; inconclusive = response in the unintended direction; inactive = score below 0.9.

Test: CCTE_Simmons_MITO_viability: CellTiter-Glo Viability Assessment for CCTE's HepG2 Seahorse XF Respirometric Screening Assay [post-hoc], Simmons Lab (AID 2284007);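 as to AC50: cells exposed to chemical for 90 min before the ATP read; actives lower ATP signal relative to DMSO baseline meaning reduced viability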
Procedure: CCTE_Simmons_MITO is cell-based, respirometric assay using HepG2 cells and a Seahorse XF Analyzer to measure oxygen consumption rates over four temporal phases spanning a total of 72 minutes: pre-injection (pre-treatment), basal (following test compound injection), maximal (following FCCP uncoupler injection), and inhibited (following rotenone/antimycin A injection)CCTE_Simmons_MITO_viability is one of 4 assay components measured from the CCTE_Simmons_MITO assay. It is designed to make measurements of ATP content, a form of viability reporter, as detected with bioluminescence signals by Luciferase-coupled ATP quantitation technology. Data from the assay component CCTE_Simmons_MITO_viability was analyzed at the endpoint, CCTE_Simmons_MITO_viability, in the positive analysis fitting direction relative to DMSO as the negative control and baseline of activity. Using a type of viability reporter, measures of ATP content for loss-of-signal activity can be used to understand the viability. To generalize the intended target to other relatable targets, this assay endpoint is annotated to the cell cycle intended target family, where the subfamily is cytotoxicity.
Test chemicals were administered as a titrated series of 7 concentrations from 125 nM up to 100 uM [final] for 90 minutes prior to single endpoint detection. Three biological replicates of technical singles were run for every chemical concentration tested. Dimethylsulfoxide [DMSO] was used as the vehicle control. Dichlone [DCNQ] was used as the positive control and was administered as a titrated series of 8 concentrations from 10 nM up to 100 uM [final].
With `CC1COC(Cn2cncn2)(c2ccc(Oc3ccc(Cl)cc3)cc2Cl)O1` (stereo unspecified) the outcome was “inactive”.
With `N#CC(CCc1ccc(Cl)cc1)(Cn1cncn1)c1ccccc1` (stereo unspecified) the outcome was “inactive”.
For `COC(=O)N(OC)c1ccccc1COc1ccn(-c2ccc(Cl)cc2)n1`, the outcome was “inactive”.
For `CC(C)Oc1cc(-n2nc(C(C)(C)C)oc2=O)c(Cl)cc1Cl`, the outcome was “inactive”.
For `CCc1nn(C)c(C(=O)NCc2ccc(C(C)(C)C)cc2)c1Cl`, the AC50 was 0.217 µM (active).
In the case of `CC(C)(C)c1ccc(CSc2cnn(C(C)(C)C)c(=O)c2Cl)cc1`, the AC50 is reported as 0.411 µM (active).
With `Cc1ccc(-c2c(Cl)nc(C#N)n2S(=O)(=O)N(C)C)cc1` the outcome was “inactive”.
With `N#Cc1cc(Br)c(O)c(Br)c1` the AC50 was 10.8 µM (active).
In the case of `C=CCC1=C(C)[C@@H](OC(=O)[C@@H]2[C@@H](C=C(C)C)C2(C)C)CC1=O`, the outcome is reported as “inactive”.
For `CCCN(CCC)c1c([N+](=O)[O-])cc(S(N)(=O)=O)cc1[N+](=O)[O-]`, the outcome was “inactive”.
In the case of `COc1nc(NC(C)C)nc(NC(C)C)n1`, the outcome is reported as “inactive”.
For `CON(C)C(=O)Nc1ccc(Cl)c(Cl)c1`, the outcome was “inactive”.
For `CO/C=C(/C(=O)OC)c1ccccc1Oc1cc(Oc2ccccc2C#N)ncn1`, the outcome was “inactive”.
With `CCCCNC(=O)OCC#CI` the outcome was “inactive”.
With `COP(=S)(OC)Oc1nc(Cl)c(Cl)cc1Cl` the AC50 was 19.8 µM (active).
With `N#Cc1nn(-c2c(Cl)cc(C(F)(F)F)cc2Cl)c(N)c1S(=O)C(F)(F)F` (stereo unspecified) the outcome was “inactive”.
For `C=CCC1=C(C)C(OC(=O)C2C(C=C(C)C)C2(C)C)CC1=O` (stereo unspecified), the outcome was “inactive” and the AC50 was 5.17 µM (active).
For `CCCC1COC(Cn2cncn2)(c2ccc(Cl)cc2Cl)O1` (stereo unspecified), the AC50 was 26.5 µM (active).
In the case of `O=C(Nc1ccccc1)Nc1ccnc(Cl)c1`, the outcome is reported as “inactive”.
For `OC(c1ccc(Cl)cc1)(c1cncnc1)c1ccccc1Cl` (stereo unspecified), the outcome was “inactive”.
